# Source: PubChem BioAssay (NCATS)
# Inconclusive results are not listed. Activity calls are given as the source filed them. The call rests on the fitted dose curve; in most records, active means well fitted curve in the direction sought with a large enough effect; inconclusive means small, poorly fitted or top-dose-only effect, or another doubt; inactive means no such curve, though single readings can be large; an effect the other way counts as inactive or inconclusive.
# Experiments:
# [1] = Cellular viability qHTS for adrenocortical cancer (ACC) cell line SW-13 (AID 1963989); conditions: SW-13 ACC cells viability, CellTiter-Glo, 48 h; activity (max response): hits give low values;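 further: cells grown in serum-free medium with ITS supplement; on the % scale 0 is the no-effect control and ±100 the full control effect; nearly all actives have a fitted effect of over 65% in size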
# Procedure, shortened: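 Viability was read as CellTiter-Glo luminescence after 48 h compound treatment (up to 46 uM final) of SW-13 cells grown serum-free; titration curves were fit with a four-parameter logistic model to give IC50 and efficacy.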
# [2] = Quantitative highthroughput screen to assess conditional lethalithy of SEM cells grown in Human Plasma-Like Medium with dialyzed fetal bovine serum (HPLM+ds) (AID 1963882); further: potency means the concentration at half of the fitted maximal effect; nearly all actives have a fitted effect of over 35% in size
# Procedure, shortened: (§1)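 Each medium arm—HPLM with 10% dialyzed FBS, or RPMI1640 with 5 mM glucose and 10% untreated or dialyzed FBS—was screened against an 11-point, 3-fold compound titration for 48 h at 37 °C, with CellTiter-Glo luminescence as endpoint.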
# [3] = Cellular viability qHTS for adrenocortical cancer (ACC) cell line NCI-H295R (AID 1963990); further: potency means the concentration at half of the fitted maximal effect; nearly all actives have a fitted effect of over 60% in size
# Procedure, shortened: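 CellTiter-Glo ATP luminescence, read 48 h after compound addition, measured viability of NCI-H295R adrenocortical cells grown serum-free with ITS. Final concentrations spanned up to 46 uM. Data normalized to DMSO and doxorubicin, fitted for IC50 and maximal response.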
# [4] = Quantitative highthroughput screen to assess conditional lethalithy of SEM cells grown in RPMI1640 with unreated serum (RPMI+s) (AID 1963883); further: potency means the concentration at half of the fitted maximal effect; nearly all actives have a fitted effect of over 35% in size
# Procedure, shortened: as §1
# [5] = Quantitative highthroughput screen to assess conditional lethalithy of SEM cells grown in RPMI1640 with dialyzed fetal bovine serum (RPMI+ds) (AID 1963884); further: potency means the concentration at half of the fitted maximal effect; nearly all actives have a fitted effect of over 35% in size
# Procedure, shortened: as §1
structure (smiles),measurement,setting,value
O=C1S/C(=C\c2ccc(OCc3cccc(B(O)O)c3)cc2)C(=O)N1Cc1ccc(F)cc1,activity (max response),[1],-17.7% (inactive)
NC(=O)c1cnc(N[C@@H]2CCCC[C@@H]2N)nc1Nc1cccc(-n2nccn2)c1,Potency,[2],11.7 µM (active)
same,Potency,[3],25.1 µM (active)
COc1cc2nc(-c3cc(F)ccc3O)nc(N[C@@H]3CNC[C@@H]3C(C)(C)O)c2cc1OC,Potency,[2],0.332 µM (active)
same,Potency,[4],0.469 µM (active)
CC(C)=CCCC(C)=CCCC(C)=CCSc1ccccc1C(=O)O,Potency,[2],6.62 µM (active)
same,Potency,[4],6.62 µM (active)
same,Potency,[5],11.8 µM (active)
